Inconclusive results are not listed. Calls of active or inactive are those of the source. Unless noted, calls follow the shape of the dose curve; as a rule, active = well fitted curve in the direction sought with a large enough effect in the repeat runs; inconclusive = weak or mixed curves; inactive = no such curve, though single readings can be large; an effect the other way counts as inactive or inconclusive.
What was measured:
[1] = qHTS assay to identify small molecule agonists of the vitamin D receptor (VDR) signaling pathway - cell viability counter screen (AID 743224); also: nearly all actives have a fitted effect of over 50% in size
How it was run: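 Plated VDR-bla cells (4 h, 37C) received compound, incubated 16 h, then LiveBLAzer substrate 2 h RT; CellTiter-Glo added afterwards, luminescence read at 30 min.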

[2] = qHTS assay to identify small molecule antagonists of the vitamin D receptor (VDR) signaling pathway - cell viability counter screen (AID 743225); also: nearly all actives have a fitted effect of over 50% in size
How it was run: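 Cells (VDR-UAS-bla HEK 293T) are plated, rested 4 h at 37C, dosed with compound and 3 nM final 1-alpha,25-dihydroxy vitamin D3, and incubated 16 h. Viability is taken from CellTiter-Glo luminescence in the reporter wells.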

[3] = qHTS assay to identify small molecule agonists of the NFkB signaling pathway (AID 1159509; active = well fitted curve in the direction sought with a large enough effect in the signal ratio in the repeat runs, not every such curve was filed as active; the % refers to the signal ratio)
How it was run: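 After overnight attachment, reporter cells received test compounds, DMSO or positive controls and were incubated 5 hr at 37 C. FRET substrate was then added for 1.5 hr at room temperature before dual-emission fluorescence reading.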

[4] = qHTS assay to identify small molecule agonists of the NFkB signaling pathway - cell viability counter screen (AID 1159515; calls by dose curve; also: nearly all actives have a fitted effect of over 55% in size)
How it was run: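 Using the same wells as the NFkB reporter read, ME-180 NFkB-bla cells given compounds for 5 hr were assessed for viability via CellTiter-Glo, with luminescence taken after a 30 min room-temperature incubation.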

[5] = qHTS assay to identify small molecule agonists of the endoplasmic reticulum stress response signaling pathway (AID 1159516; active = well fitted activation curve with a large enough effect in the signal ratio in the repeat runs, not every such curve was filed as active; the % refers to the signal ratio)
How it was run: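 An ESRE-bla HeLa cell assay: compounds were pin-transferred from DMSO onto overnight-plated cells and left 5 hr at 37 C. Substrate was then loaded for 2 hr at room temperature before reading fluorescence at 460 nm and 530 nm.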

[6] = qHTS assay to identify small molecule agonists of the endoplasmic reticulum stress response signaling pathway - cell viability counter screen (AID 1159517; calls by dose curve;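 also: HeLa cells carrying an ER stress response element beta-lactamase reporter; nearly all actives have a fitted effect of over 50% in size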)
How it was run: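 Counter-screen wells were identical to the reporter wells. Cells were plated at 1,500 per well and dosed for 5 hr, then read for luminescence 30 min after CellTiter-Glo addition.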

[7] = qHTS assay to identify small molecule antagonists of the retinoid-related orphan receptor gamma (ROR-gamma) signaling pathway - cell viability counter screen (AID 1159520); also: nearly all actives have a fitted effect of over 50% in size
How it was run: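 Tet-on ROR gamma CHO cells were given compounds for 2 hr, then doxycycline hyclate at 1 uM final, and incubated 16 hr at 37 C. Viability was measured as ATP content by CellTiter-Glo luminescence.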

[8] = biological target: Nuclear receptor ROR-gamma (Homo sapiens) (UniProt P51449); assay: qHTS assay to identify small molecule antagonists of the retinoid-related orphan receptor gamma (ROR-gamma) signaling pathway (AID 1159521)
How it was run: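 RORγ antagonism is scored from reduced reporter luminescence in Tet-on CHO cells. Induction used 1 uM final doxycycline hyclate for 16 h at 37 C, following a 2 h compound exposure.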

[9] = qHTS assay to identify small molecule agonists of the AP-1 signaling pathway - cell viability counter screen (AID 1159525; calls by dose curve; also: nearly all actives have a fitted effect of over 55% in size)
How it was run: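 AP-1-bla ME-180 cells in Opti-MEM with 0.5% dialyzed FBS, compound exposure 5 h at 37 C in 15-point titration. Viability read in the same wells as ATP content by CellTiter-Glo luminescence, normalised to tetra-n-octylammonium bromide and DMSO controls.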

[10] = qHTS assay to identify small molecule agonists of the AP-1 signaling pathway (AID 1159526; calls by dose curve)
[11] = biological target: Retinoic acid receptor RXR-alpha (Homo sapiens) (UniProt P19793); assay: qHTS assay to identify small molecule agonists of the RXR signaling pathway (AID 1159527; calls by dose curve; also: nearly all actives have a fitted effect of over 35% in size)
Chain of Retinoic acid receptor RXR-alpha (Homo sapiens) (P19793 whole entry, looked up): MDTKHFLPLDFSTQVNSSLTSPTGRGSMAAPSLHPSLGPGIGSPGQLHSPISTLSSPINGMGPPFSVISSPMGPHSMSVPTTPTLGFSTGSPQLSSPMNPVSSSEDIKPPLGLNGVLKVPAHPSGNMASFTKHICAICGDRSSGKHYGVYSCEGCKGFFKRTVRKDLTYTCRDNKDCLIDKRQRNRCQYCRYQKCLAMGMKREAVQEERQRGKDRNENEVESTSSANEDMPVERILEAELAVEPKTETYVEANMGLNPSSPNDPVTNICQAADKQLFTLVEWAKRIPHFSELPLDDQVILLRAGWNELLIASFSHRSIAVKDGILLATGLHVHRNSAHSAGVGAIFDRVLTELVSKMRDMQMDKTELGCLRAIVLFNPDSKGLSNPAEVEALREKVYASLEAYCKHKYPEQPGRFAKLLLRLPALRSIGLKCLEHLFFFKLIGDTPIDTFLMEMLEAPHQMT
How it was run: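 qHTS of the Tox21 10K library in GeneBLAzer RXR-alpha HEK 293T cells carrying a beta-lactamase reporter […]; 16 hr treatment, 9-cis retinoic acid as agonist control, FRET read-out.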

[12] = qHTS assay to identify small molecule agonists of the RXR signaling pathway - cell viability counter screen (AID 1159529); also: nearly all actives have a fitted effect of over 50% in size
How it was run: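 Cell viability is measured by CellTiter-Glo luminescence, 30 min at room temperature, in wells already read for beta-lactamase. Engineered HEK 293T cells (RXR-alpha-UAS-bla) are dosed 16 hr at 37 C. Tetraoctyl ammonium bromide serves as positive control.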

[13] = qHTS assay to identify small molecule antagonists of the retinoid acid receptor (RAR) signaling pathway - cell viability counter screen (AID 1159551); also: nearly all actives have a fitted effect of over 35% in size
How it was run: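 Retinol-stimulated (1 uM final) C3RL4 cells, compound 6 h, 37 C; readout CellTiter-Glo luminescence (ATP) after 30 min RT incubation.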

[14] = qHTS assay to identify small molecule antagonists of the retinoic acid receptor (RAR) signaling pathway (AID 1159552; also: nearly all actives have a fitted effect of over 50% in size)
How it was run: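 Quantitative HTS in C3RL4 RARE-luciferase reporter cells. Compounds were added with 1 uM (final) retinol; luminescence was read after 6 hr.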

[15] = qHTS assay to identify small molecule agonists of the retinoic acid receptor (RAR) signaling pathway (AID 1159553); conditions: C3RL4 RARE luciferase reporter, agonist, 6 h; activation: at 73.3 µM (top of the series) unless noted
How it was run: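 Reporter readout comes from luciferase under RARE control in C3RL4 cells; compound exposure lasts 6 hr at 37 C in 5% CO2, and luminescence is recorded following a 30 min room-temperature incubation with reagent.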

[16] = qHTS assay to identify small molecule antagonists of the estrogen related receptor (ERR) signaling pathway - cell viability counter screen (AID 1224818);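 also: viability measured after 17.5 h of compound exposure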
How it was run: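 After a 6 h pre-incubation, ERR cells were dosed by pin tool with compounds, positive/negative controls or DMSO alone. Following 17.5 h at 37 C and 30 min with CellTiter-Fluor, fluorescence was recorded.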

[17] = qHTS assay to identify small molecule antagonists of the estrogen related receptor signaling pathway with the pleiotropic PPARgamma coactivator (PGC) cell viability counter screen (AID 1224822;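 also: viability read after 17.5 h compound exposure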)
How it was run: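 PGC/ERR cells were plated at 2,000 per well and allowed 6 h to settle before compound addition. Following 17.5 h at 37 C, CellTiter-Fluor reagent was added and fluorescence was read 30 min later.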

Measured: Potency

CC1(C)C(C=C(Cl)Cl)C1C(=O)OC(C#N)c1cccc(Oc2ccccc2)c1 (centres undefined)
inactive: [1] | [2] | [3] | [4] | [5] | [6] | [7] | [8] | [9] | [10] | [11] | [12] | [13] | [14] | [15]

C=CCN(CC=C)C(=O)C(Cl)Cl
inactive: [1] | [2] | [3] | [4] | [5] | [6] | [7] | [8] | [9] | [10] | [11] | [12] | [13]

CCN(N=O)C(N)=O
inactive: [1] | [2] | [3] | [4] | [5] | [6] | [7] | [8] | [9] | [10] | [11] | [12] | [13] | [14] | [15]

O=C(O)CC[N+](=O)[O-]
inactive: [1] | [2] | [3] | [4] | [5] | [6] | [7] | [8] | [9] | [10] | [11] | [12] | [13] | [14] | [15] | [16] | [17]

Nc1ccc(Cl)c(Cl)c1
inactive: [1] | [2] | [3] | [4] | [5] | [6] | [7] | [8] | [9] | [10] | [11] | [12] | [13]

CCCCN(CCCC)N=O
inactive: [1] | [2] | [3] | [4] | [5] | [6] | [7] | [8] | [9] | [10] | [11] | [12] | [13]

COP(=S)(OC)Oc1ccc([N+](=O)[O-])cc1
inactive: [1] | [2] | [3] | [4] | [5] | [6] | [7] | [8] | [9] | [10] | [11] | [12] | [13] | [14] | [15]

CN(C)C(=O)Nc1ccc(Cl)cc1
inactive: [1] | [2] | [3] | [4] | [5] | [6] | [7] | [8] | [9] | [10] | [11] | [12] | [13]

CCN(CC)C(=O)/C(Cl)=C(\C)OP(=O)(OC)OC
inactive: [1] | [2] | [3] | [4] | [5] | [6] | [7] | [8] | [9] | [10] | [11] | [12] | [13] | [14] | [15]
